This is an account of results in PubChem BioAssay (NCATS).

Assay [1] can be described thus: qHTS of pediatric cancer cell lines to identify multiple opportunities for drug repurposing: Primary screen for TC32 cells (AID 1347089). Further: nearly all actives have a fitted effect of over 60% in size. Further: potency means the concentration at half of the fitted maximal effect. The method, boiled down:
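Luminescent ATP read-out (CellTiter-Glo) of metabolically active TC32 cells after 48 h exposure. Concentration-response curves came from 11-point (MIPE, 0.78 nM–46 µM) or 8-point (NPC, 0.59 nM–46 µM) primary titrations; follow-up used 11 points.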

Assay [2] can be described thus: qHTS of pediatric cancer cell lines to identify multiple opportunities for drug repurposing: Primary screen for DAOY cells (AID 1347090). Further: nearly all actives have a fitted effect of over 55% in size. Further: potency means the concentration at half of the fitted maximal effect. The method, boiled down:
(§1)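 Cell viability, CellTiter-Glo luminescence; 500-1,000 cells/well, 8- or 11-point titration, 48 h compound exposure at 37 degrees C, 5% CO2. Controls: DMSO neutral, bortezomib 2.3 µM final as positive.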

Assay [3] can be described thus: qHTS of pediatric cancer cell lines to identify multiple opportunities for drug repurposing: Primary screen for A673 cells (AID 1347092). Further: potency means the concentration at half of the fitted maximal effect; nearly all actives have a fitted effect of over 45% in size. The method, boiled down: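 Cell viability of A673 measured by CellTiter-Glo ATP luminescence after 48 hours compound exposure. Dilution series spanned 0.78 nM to 46 µM (MIPE, 11-point) or 0.59 nM to 46 µM (NPC, 8-point); bortezomib 2.3 uM positive control.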

Assay [4] is described as follows: qHTS of pediatric cancer cell lines to identify multiple opportunities for drug repurposing: Primary screen for SK-N-MC cells (AID 1347093). Further: potency means the concentration at half of the fitted maximal effect. The method, boiled down: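 Metabolically active cells were quantified by ATP-dependent luminescence (CellTiter-Glo, 15 min at room temperature) following 48 h treatment. Cells had been plated at 500-1,000 per well and settled for 5 h beforehand.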

Assay [5] can be described thus: qHTS of pediatric cancer cell lines to identify multiple opportunities for drug repurposing: Primary screen for BT-37 cells (AID 1347094). Further: potency means the concentration at half of the fitted maximal effect. The method, boiled down:
(§2)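 Cells seeded at 500-1,000 cells/well in growth media, rested 5 hours at 37 degrees C, 5% CO2, then dosed; MIPE compounds at 11-point (from 0.78 nM) and NPC at 8-point (from 0.59 nM) final concentrations. Viability by CellTiter-Glo luminescence after 48 hours.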

Assay [6] can be described thus: qHTS of pediatric cancer cell lines to identify multiple opportunities for drug repurposing: Primary screen for NB-EBc1 cells (AID 1347095). Further: potency means the concentration at half of the fitted maximal effect. The method, boiled down: as §2
Assay [7] is described as follows: qHTS of pediatric cancer cell lines to identify multiple opportunities for drug repurposing: Primary screen for U-2 OS cells (AID 1347096). Further: nearly all actives have a fitted effect of over 50% in size. The method, boiled down:
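Cells (500-1,000/well) rested 5 h, then received compounds for 48 h; metabolically active cells were measured by CellTiter-Glo luminescence. Final concentrations spanned up to 46 µM (MIPE, 11-point) or 0.59 nM-46 µM (NPC, 8-point) in primary screens, 11-point in follow-ups.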

Assay [8] can be described thus: qHTS of pediatric cancer cell lines to identify multiple opportunities for drug repurposing: Primary screen for Saos-2 cells (AID 1347097). Further: nearly all actives have a fitted effect of over 40% in size. Further: potency means the concentration at half of the fitted maximal effect. The method, boiled down:
as §2

Assay [9] is described as follows: qHTS of pediatric cancer cell lines to identify multiple opportunities for drug repurposing: Primary screen for SJ-GBM2 cells (AID 1347091). Further: potency means the concentration at half of the fitted maximal effect. The method, boiled down: as §1

Records with an inconclusive call do not appear. Active and inactive are the calls of the source. The call rests on the fitted dose curve; in most records, active means well fitted curve in the direction sought with a large enough effect; inconclusive means small, poorly fitted or top-dose-only effect, or another doubt; inactive means no such curve, though single readings can be large; an effect the other way counts as inactive or inconclusive.

Consider `CC1(C)O[C@H]2C[C@@H]3[C@H]4CCC5=CC(=O)C=C[C@]5(C)[C@@]4(F)[C@@H](O)C[C@]3(C)[C@]2(C(=O)CO)O1`, for which the Potency entry in [1], in [2], in assay [7] and in assay [8] was “inactive” each time. Also, the Potency in assay [3] is 3.72 µM (active); in [4] it was 8.33 µM (active); in assay [5] it was 13.7 µM (active); in assay [6] it was 2.35 µM (active).

As to `NC(=O)c1cnc(-c2ccc(C3(N)CCC3)cc2)c(-c2ccccc2)c1`, the Potency result in assay [1], in assay [2], in assay [5], in assay [6] and in assay [7] was “inactive” each time. Moreover, in assay [4], the Potency was 1.48 µM (active).

As for `COc1cc2ncnc(-n3nc(-c4ccccn4)nc3N)c2cc1OC`, the Potency result in assay [1] and in [7] was “inactive” throughout. For the same compound, the Potency is 18.7 µM (active) in [2]; 3.72 µM (active) in [3]; 4.69 µM (active) in [4]; 14.8 µM (active) in assay [6]; 4.69 µM (active) in assay [8].

On to `CCN(CC)CCOc1ccc(C(=C(Cl)c2ccccc2)c2ccccc2)cc1`, for which the Potency result in [1], in assay [2], in assay [5], in assay [6] and in [7] was “inactive” each time. Moreover, the Potency in assay [3] was 29.6 µM (active); in assay [4], 14.8 µM (active).

Take `CO[C@H]1C[C@@H]2CC[C@@H](C)[C@@](O)(O2)C(=O)C(=O)N2CCCC[C@@H]2C(=O)O[C@H]([C@H](C)C[C@@H]2CC[C@H](OCCO)[C@H](OC)C2)CC(=O)[C@H](C)C=C(C)[C@@H](O)[C@@H](OC)C(=O)[C@H](C)C[C@H](C)C=CC=CC=C1C`: the Potency in [1] is 3.3 µM (active); in [3], 11.8 µM (active); in [5], 10.9 µM (active); in [8] it was 3.32 µM (active). Further, the Potency entry in [2] is “inactive”.

On to `CN(C)c1cc(NC(=O)CNC(C)(C)C)c(O)c2c1C[C@@H]1C[C@H]3[C@H](N(C)C)C(=O)C(C(N)=O)=C(O)[C@@]3(O)C(=O)C1=C2O`, for which the Potency entry in assay [1], in [2], in [4], in assay [5], in [6] and in assay [7] was “inactive” in each case. Besides, the Potency entry in assay [8] was “inactive”.

As for `Nc1ncnc2c1ncn2[C@@H]1O[C@@H](CO)[C@H](O)[C@H]1O`, the Potency result in assay [1], in assay [2], in assay [4], in [5], in assay [6] and in assay [7] was “inactive” in each case.

On to `COc1cc(NC(=O)c2ccc(-c3ccc(Cl)cc3)o2)cc(OC)c1`, for which the Potency entry in assay [1], in [6] and in assay [8] was “inactive” throughout. The results for the Potency in assay [2], in [3] and in assay [4] were 2.96 µM (active), 7.43 µM (active) and 1.32 µM (active), respectively.

Turning to `CC=C(C)C(=O)O[C@H]1C(C)=C[C@]23C(=O)[C@@H](C=C(CO)[C@@H](O)[C@]12O)[C@H]1[C@@H](C[C@H]3C)C1(C)C`, the Potency result in assay [1] was “inactive”. Also, the Potency is 18.7 µM (active) in assay [9]; 0.0148 µM (active) in assay [3]; 4.69 µM (active) in assay [4]; 24.3 µM (active) in assay [5]; 14.8 µM (active) in assay [6]; 0.296 µM (active) in assay [8].

For `CO[C@H]1C[C@@H]2CC[C@@H](C)[C@@](O)(O2)C(=O)C(=O)N2CCCC[C@@H]2C(=O)O[C@H]([C@@H](C)C[C@@H]2CC[C@H](O)[C@H](OC)C2)CC(=O)[C@H](C)C=C(C)[C@@H](O)[C@@H](OC)C(=O)[C@H](C)C[C@H](C)C=CC=CC=C1C`, the Potency result in assay [1], in assay [2], in [7] and in [8] was “inactive” throughout.

With `Cc1ccc(Nc2cc(-c3cccc(N4C(=O)c5ccccc5C4=O)c3)ncn2)cc1NS(C)(=O)=O`, the Potency entry in assay [1], in [9] and in [7] was “inactive” in each case. Further, the Potency in [3] is 18.7 µM (active); in assay [8], 33.2 µM (active).

Consider `CC(=NNC(=S)N1CCC1)c1ccccn1`, for which the Potency is 0.0415 µM (active) in assay [1]; 0.0209 µM (active) in assay [9]; 0.0037 µM (active) in [3]; 0.0013 µM (active) in assay [4]; 0.0054 µM (active) in [5]; 0.0166 µM (active) in assay [6]. For the same compound, the Potency result in [7] and in assay [8] was “inactive” each time.

`N#CC(=C(N)Sc1ccccc1N)C(C#N)=C(N)Sc1ccccc1N`: the Potency entry in assay [1], in assay [6] and in [7] was “inactive” in each case. Also, the Potency in [2] was 23.5 µM (active); in assay [4], 2.96 µM (active); in assay [8], 29.6 µM (active).

As for `Cc1nnc(C(C)C)n1C1C[C@H]2CC[C@@H](C1)N2CC[C@H](NC(=O)C1CCC(F)(F)CC1)c1ccccc1` (some centres undefined), the Potency entry in assay [1], in assay [9], in assay [5], in assay [6], in [7] and in assay [8] was “inactive” throughout. Also, the Potency is 14.8 µM (active) in assay [3] and 4.18 µM (active) in [4].

Consider `CN(C)C1CCN(C(=O)c2ccc(NC(=O)Nc3nc(N4CCOCC4)nc(N4CCOCC4)n3)cc2)CC1`, for which the Potency is 0.0658 µM (active) in [1]; 0.105 µM (active) in [9]; 0.0118 µM (active) in [3]; 0.0166 µM (active) in assay [4]; 0.0273 µM (active) in assay [5]; 1.32 µM (active) in assay [6]. Also, in [8], the Potency is 0.166 µM (active).

Consider `COc1cc(N2CCC(N3CCN(C)CC3)CC2)ccc1Nc1ncc(Cl)c(Nc2ccccc2S(=O)(=O)C(C)C)n1`, for which the Potency entry in assay [1], in assay [2], in assay [5] and in assay [7] was “inactive” each time. Besides, the Potency in assay [4] is 0.001 µM (active).

On to `O=C(O)C(O)Cc1ccc(O)c(O)c1` (centres undefined), for which the Potency result in assay [1], in assay [2], in assay [5] and in [7] was “inactive” throughout.

For `O=c1cc(CN2CCOCC2)occ1OCCCCCSc1ccnc2cc(C(F)(F)F)ccc12`, the Potency entry in [1] is “inactive”. Further, the Potency in [9] is 1.32 µM (active); in [3] it was 14.8 µM (active); in assay [4], 1.32 µM (active); in assay [8], 4.18 µM (active).

As to `Oc1ccc(C2=Cc3ccc(O)cc3OC2)cc1`, the Potency was 7.39 µM (active) in assay [1]; 5.26 µM (active) in [9]; 2.35 µM (active) in assay [3]; 1.66 µM (active) in assay [4]; 12.2 µM (active) in [5]; 1.66 µM (active) in assay [6]. Further, the Potency in assay [8] is 11.8 µM (active). The Potency entry in assay [7] is “inactive”.

With `O=C1Nc2ccc(Cl)cc2C(C#CC2CC2)(C(F)(F)F)O1` (centres undefined), the Potency entry in assay [1] and in assay [6] was “inactive” in each case. Moreover, the Potency is 29.6 µM (active) in assay [2], 13.2 µM (active) in assay [4] and 20.9 µM (active) in assay [8].

For `CC[C@@H]1C=C(C)C[C@H](C)C[C@H](OC)[C@H]2O[C@@](O)(C(=O)C(=O)N3CCCC[C@@H]3C(=O)O[C@H](C(C)=C[C@@H]3CC[C@H](Cl)[C@H](OC)C3)[C@H](C)[C@@H](O)CC1=O)[C@H](C)C[C@H]2OC`, the Potency result in assay [1], in [2] and in assay [7] was “inactive” in each case. In addition, the Potency in assay [4] was 11.8 µM (active); in [8], 9.35 µM (active).
